Source: PubChem BioAssay
GRIN3A LBD mod = modulates the human NR3A ligand-binding domain; AID 1259313; 340,000 compounds, 2.5% hits; Tm shift relative to glycine control, % at 25 µM; NR3A LBD differential scanning fluorimetry, Tm shift; 0% = protein alone, 100% = glycine-bound protein;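 active = melting temperature shift of at least 10% of the positive control shift, at one fixed dose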
NadD inh = inhibitors of Staphylococcus aureus NadD | inhibition, % at 20 µM | purified NadD enzyme, colorimetric absorbance read-out | 360,000 compounds, 0.78% hits | AID 602399; in the data active = inhibition above about 26%
SMARCA2 act = increases SMARCA2 function in MMTV reporter cells; 370,000 compounds, 1% hits; activation, % at 9.1 µM; MG213 cells, MMTV-luciferase reporter, dexamethasone, overnight; in the data active = activation above about 7.8%
esBAF inh = SWI/SNF esBAF complex inhibition | mouse ES cells, Bmi1-luciferase knock-in reporter, 24 h; 100% = twice the neutral-well signal | reporter increase, % at 12.5 µM | 350,000 compounds, 2% hits; in the data active = activation above about 40%; inconclusive = no clear call, values can overlap the other calls;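 also: a rise in the Bmi1 reporter signal indicates esBAF inhibition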
SKN-1 block = blocks SKN-1 activity in C. elegans; C. elegans VP596 Pgst-4::GFP/RFP ratio, acrylamide-induced, 24 h; inhibition, % at 21.8 µM; 360,000 compounds, 0.49% hits; AID 624304;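 active = interference check ratio from 0.5 to 1.5 plus GFP to RFP signal ratio inhibition reaching or exceeding a fixed threshold, cut at about 30% in these data, passing the limit was not always enough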
Vif inh = blocks HIV Vif function | 340,000 compounds, 0.35% hits | HEK293T cells, Vif self-association by quenched fluorescence, imaging, 24 h | inhibition, % at 7.49 µM; in the data active = inhibition above about 50%, passing the limit was not always enough; inconclusive = no clear call, values can overlap the other calls; inactive = below about 31%
NadD inh conf = NadD (S. aureus) inhibition, single concentration confirmation. shares compounds with NadD inh. purified S. aureus NadD, colorimetric enzyme assay. inhibition, % at 20 µM. 2,000 compounds, 13% hits; in the data active = inhibition mostly above about 42%, no sharp cut-off; inactive = mostly below about 42%
Of the large screens only hits and unclear results are named; the others gave an inactive call (follow-up assays come after a bar, where shown). Shown are actives, neighbours in structure and some others; about 5.2% of the full set was active somewhere.

O=C(C[C@@H]1CC[C@H]2[C@@H](COC[C@H](O)CN2Cc2nccs2)O1)NCc1ccc(Oc2ccccc2)cc1	none (no result: GRIN3A LBD mod, NadD inh, SMARCA2 act, SKN-1 block, Vif inh)
CCCC(=O)Nc1ccc2c(c1)C(=O)N(C)[C@H]1CC[C@H](CC(=O)NCC3CCCCC3)O[C@@H]1CO2	none (no result: GRIN3A LBD mod, NadD inh, SMARCA2 act, SKN-1 block, Vif inh)
COc1ccc(OC)c(N=c2oc3c(OC)cccc3cc2C(=O)NCc2ccco2)c1	none
Cc1cc([N+](=O)[O-])cc2c1NC(c1ccccn1)C1CC=CC21 (centres undefined)	none (no result: esBAF inh)
CCCC[C@@H]1Cc2[nH][nH]c(=O)c2[C@H](c2ccc(C(C)C)cc2)O1	NadD inh 38 (no result: GRIN3A LBD mod, esBAF inh, Vif inh) | NadD inh conf inactive
O=C(N/N=C/c1ccco1)c1cccc(N2Cc3ccccc3C2)c1	NadD inh 34.8 | NadD inh conf inactive
CO[C@@H]1CN(C)C(=O)c2cc(NC(=O)Nc3ccc(Cl)cc3)ccc2OC[C@H](C)N(C(=O)Nc2c(C)noc2C)C[C@H]1C	none (no result: GRIN3A LBD mod, NadD inh, SMARCA2 act, SKN-1 block, Vif inh)
Oc1c(I)cc(I)c2cccnc12	NadD inh 46 | NadD inh conf inactive
Cc1cc(C)c2c(n1)sc1c(=O)[nH]c(SCc3ccccc3)nc12	NadD inh 29.1 | NadD inh conf inactive
O=C(Nc1cccc(N=Cc2cc(Br)cc(Br)c2O)c1)c1ccco1	NadD inh 41 (no result: esBAF inh) | NadD inh conf inactive
Fc1cc(NC(=S)NCc2ccc(CNC(=S)Nc3ccc(Cl)c(F)c3)cc2)ccc1Cl	GRIN3A LBD mod 94.2, NadD inh 35.6 | NadD inh conf inactive
O=c1cc(/N=C/c2coc3c(ccc4ccccc43)c2=O)[nH]c(=S)[nH]1	NadD inh 64.7 (no result: esBAF inh) | NadD inh conf inactive
O=C(C[C@H]1CC[C@H](NC(=O)C2CCC2)[C@@H](CO)O1)NC1CCC1	none (no result: GRIN3A LBD mod, NadD inh, SMARCA2 act, SKN-1 block, Vif inh)
O=c1c2sc3nc(N4CCOCC4)c4c(c3c2ncn1C(c1ccccc1)c1ccccc1)CCCC4	NadD inh 32 | NadD inh conf inactive
Cc1ccccc1N1CC(C(=O)Nc2nnc(SCc3ccccn3)s2)CC1=O (centres undefined)	none
CCC(=O)NC(c1cccs1)c1cc([N+](=O)[O-])c2cccnc2c1OC (centres undefined)	NadD inh 32 (no result: GRIN3A LBD mod, Vif inh) | NadD inh conf inactive
CCNC(=O)[C@@H]1[C@@H](CO)[C@@H]2Cn3c(ccc(-c4ccccc4)c3=O)[C@H]1N2Cc1ccccc1	none (no result: GRIN3A LBD mod, NadD inh, SMARCA2 act, SKN-1 block, Vif inh)
COc1cccc(-n2c(SCC(=O)Nc3sc4c(c3C(N)=O)CCC4)nc3ccccc3c2=O)c1	NadD inh 31.7 | NadD inh conf inactive
O=C(Nc1ccn(CCCNCc2ccccc2)c(=O)n1)OCc1ccccc1	none (no result: Vif inh)
COCC(=O)N(C)C[C@H]1Oc2ncc(-c3ccccc3F)cc2C(=O)N([C@@H](C)CO)C[C@@H]1C	none (no result: GRIN3A LBD mod, NadD inh, SMARCA2 act, SKN-1 block, Vif inh)
O=C(NC(=S)Nn1cnc2c(cnn2-c2ccccc2)c1=O)c1ccc(Oc2ccccc2)cc1	NadD inh 42.0 (no result: esBAF inh) | NadD inh conf inactive
COc1ccc(OC)c(C2=Nn3c(nnc3C3CCCCC3)SC2)c1	none (no result: Vif inh)
COc1ccc(NC(=O)N(C)C[C@H]2Oc3ccc(NC(=O)Cc4cn(C)c5ccccc45)cc3C(=O)N([C@H](C)CO)C[C@H]2C)cc1	none (no result: GRIN3A LBD mod, NadD inh, SMARCA2 act, SKN-1 block, Vif inh)
COc1ccccc1CNC(=O)C[C@H]1C[C@H]2c3cc(NS(C)(=O)=O)ccc3O[C@H]2[C@H](CO)O1	none (no result: GRIN3A LBD mod, NadD inh, SMARCA2 act, SKN-1 block, Vif inh)
Oc1ccc(C[C@H]2CNC(=S)N2CC2CCCN2C[C@H](Cc2ccc(O)cc2)N2C[C@H](Cc3ccc(O)cc3)N(CC3CCCCCC3)C2=S)cc1 (some centres undefined)	GRIN3A LBD mod 28, NadD inh 55 | NadD inh conf inactive
CN1CCN(C(=O)C[C@H]2C[C@@H]3c4cc(NC(=O)Nc5ccccc5)ccc4O[C@@H]3[C@H](CO)O2)CC1	none (no result: GRIN3A LBD mod, NadD inh, SMARCA2 act, SKN-1 block, Vif inh)
Cc1cccc(OCC(=O)Nc2ccc(N3CCCC3)cc2)c1C	NadD inh 43.1 | NadD inh conf inactive
COc1ccc(-c2nnc(SCC(=O)Nc3sc4c(c3C#N)CCCC4)n2-c2ccccc2)cc1	NadD inh 40.9 | NadD inh conf inactive
CC(C)(C)OC(=O)NCc1ccc(NC(=O)c2nc[nH]c2C(=O)NCCCCCCNC(=O)c2[nH]cnc2C(=O)Nc2ccc(CNC(=O)OC(C)(C)C)cc2)cc1	NadD inh 39.5 | NadD inh conf inactive
Cc1sc2nc(C3CC3)nc(N3CCN(S(=O)(=O)c4ccc(F)cc4)CC3)c2c1C	NadD inh 35.0 | NadD inh conf inactive
O=c1cc(O)c2sc(Nc3ccc(Cl)c(F)c3)nc2[nH]1	NadD inh 38.2 (no result: esBAF inh) | NadD inh conf inactive
CCOc1ccc(CCN2C(=S)N([C@@H](Cc3ccc(O)cc3)CN3CCCC3CN3C(=S)NC[C@@H]3Cc3ccc(O)cc3)C[C@@H]2CC(C)C)cc1 (some centres undefined)	GRIN3A LBD mod 13, NadD inh 43 | NadD inh conf inactive
Nc1ccc(C(=O)OCc2nc3ccccc3s2)cc1	none (no result: esBAF inh)
[O-]/C(=C(\C(=S)Nc1ccccc1F)[n+]1ccccc1)c1ccc(-c2ccccc2)cc1	NadD inh 31.0 | NadD inh conf inactive
COc1ccc(-n2c(SCC(=O)Nc3sc4c(c3C#N)CCCC4)nnc2-c2ccccc2OC)cc1	NadD inh 40.6 | NadD inh conf inactive
CNC(=O)Nc1ccc2snnc2c1	none
O=C(Nc1ccn(CCCN(CCCn2ccc(NC(=O)OCc3ccccc3)nc2=O)CCc2cc3ccccc3[nH]2)c(=O)n1)OCc1ccccc1	NadD inh 70.1 (no result: Vif inh) | NadD inh conf 55.0
Cc1cccc(S(=O)(=O)N2C[C@H](O)COC[C@H]3O[C@H](CC(=O)Nc4ccccc4)CC[C@@H]32)c1	none (no result: GRIN3A LBD mod, NadD inh, SMARCA2 act, SKN-1 block, Vif inh)
Cc1cccc(N2CC(C(=O)Nc3nnc(SCC(=O)Nc4cc(C)on4)s3)CC2=O)c1 (centres undefined)	NadD inh 74.4 (no result: esBAF inh) | NadD inh conf inactive
Cn1cnc(C(=O)NCc2ccc(CNC(=O)OC(C)(C)C)cc2)c1C(=O)NCc1ccc(CNC(=O)OC(C)(C)C)cc1	NadD inh 32.9 | NadD inh conf inactive
Cc1ccc(OCC(=O)Nc2ccc(N3CCCC3)cc2)cc1C	NadD inh 32.2 (no result: Vif inh) | NadD inh conf inactive
CCN(CC)C(=O)CSc1ncnc2c(-c3cccs3)nsc12	NadD inh 34.4 (no result: Vif inh) | NadD inh conf 56.2
C[C@H](CO)N1C[C@H](C)[C@H](CN(C)C(=O)Nc2ccc(C(F)(F)F)cc2)Oc2ccc(NC(=O)NC3CCCCC3)cc2C1=O	none (no result: GRIN3A LBD mod, NadD inh, SMARCA2 act, SKN-1 block, Vif inh)
COc1ccc(-n2c(SCC(=O)Nc3ccccc3)nnc2-c2ccc(NS(=O)(=O)c3ccc(C)cc3)cc2)cc1	NadD inh 48.9 (no result: esBAF inh) | NadD inh conf inactive
O=C(NCC[C@@H]1CC[C@@H](NS(=O)(=O)c2cccc(F)c2)[C@@H](CO)O1)c1cnccn1	none (no result: GRIN3A LBD mod, NadD inh, SMARCA2 act, SKN-1 block, Vif inh)
O=C(Cc1ccc([N+](=O)[O-])cc1)c1ccccc1	none (no result: esBAF inh)
